From the supplement of paper PMC11732987, “Enantioselective OTUD7B fragment discovery through chemoproteomics screening and high-throughput optimisation” (Communications Chemistry, 2025)

How the values were obtained:
Assay in all cases: log2 ratio of Biotin-Ahx-Ub-VS probe labelling (fragment/DMSO); higher = less target engagement (more negative = stronger competition), active = hit call of the paper (q ≤ 0.05, log2 ratio ≤ -1)
Conditions in all cases: compound concentration: 200 uM; treatment time: 3 h
USP34 = USP34 (UniProt Q70CQ2)
Sequence of USP34 (Q70CQ2 whole entry, the tested form may be a part): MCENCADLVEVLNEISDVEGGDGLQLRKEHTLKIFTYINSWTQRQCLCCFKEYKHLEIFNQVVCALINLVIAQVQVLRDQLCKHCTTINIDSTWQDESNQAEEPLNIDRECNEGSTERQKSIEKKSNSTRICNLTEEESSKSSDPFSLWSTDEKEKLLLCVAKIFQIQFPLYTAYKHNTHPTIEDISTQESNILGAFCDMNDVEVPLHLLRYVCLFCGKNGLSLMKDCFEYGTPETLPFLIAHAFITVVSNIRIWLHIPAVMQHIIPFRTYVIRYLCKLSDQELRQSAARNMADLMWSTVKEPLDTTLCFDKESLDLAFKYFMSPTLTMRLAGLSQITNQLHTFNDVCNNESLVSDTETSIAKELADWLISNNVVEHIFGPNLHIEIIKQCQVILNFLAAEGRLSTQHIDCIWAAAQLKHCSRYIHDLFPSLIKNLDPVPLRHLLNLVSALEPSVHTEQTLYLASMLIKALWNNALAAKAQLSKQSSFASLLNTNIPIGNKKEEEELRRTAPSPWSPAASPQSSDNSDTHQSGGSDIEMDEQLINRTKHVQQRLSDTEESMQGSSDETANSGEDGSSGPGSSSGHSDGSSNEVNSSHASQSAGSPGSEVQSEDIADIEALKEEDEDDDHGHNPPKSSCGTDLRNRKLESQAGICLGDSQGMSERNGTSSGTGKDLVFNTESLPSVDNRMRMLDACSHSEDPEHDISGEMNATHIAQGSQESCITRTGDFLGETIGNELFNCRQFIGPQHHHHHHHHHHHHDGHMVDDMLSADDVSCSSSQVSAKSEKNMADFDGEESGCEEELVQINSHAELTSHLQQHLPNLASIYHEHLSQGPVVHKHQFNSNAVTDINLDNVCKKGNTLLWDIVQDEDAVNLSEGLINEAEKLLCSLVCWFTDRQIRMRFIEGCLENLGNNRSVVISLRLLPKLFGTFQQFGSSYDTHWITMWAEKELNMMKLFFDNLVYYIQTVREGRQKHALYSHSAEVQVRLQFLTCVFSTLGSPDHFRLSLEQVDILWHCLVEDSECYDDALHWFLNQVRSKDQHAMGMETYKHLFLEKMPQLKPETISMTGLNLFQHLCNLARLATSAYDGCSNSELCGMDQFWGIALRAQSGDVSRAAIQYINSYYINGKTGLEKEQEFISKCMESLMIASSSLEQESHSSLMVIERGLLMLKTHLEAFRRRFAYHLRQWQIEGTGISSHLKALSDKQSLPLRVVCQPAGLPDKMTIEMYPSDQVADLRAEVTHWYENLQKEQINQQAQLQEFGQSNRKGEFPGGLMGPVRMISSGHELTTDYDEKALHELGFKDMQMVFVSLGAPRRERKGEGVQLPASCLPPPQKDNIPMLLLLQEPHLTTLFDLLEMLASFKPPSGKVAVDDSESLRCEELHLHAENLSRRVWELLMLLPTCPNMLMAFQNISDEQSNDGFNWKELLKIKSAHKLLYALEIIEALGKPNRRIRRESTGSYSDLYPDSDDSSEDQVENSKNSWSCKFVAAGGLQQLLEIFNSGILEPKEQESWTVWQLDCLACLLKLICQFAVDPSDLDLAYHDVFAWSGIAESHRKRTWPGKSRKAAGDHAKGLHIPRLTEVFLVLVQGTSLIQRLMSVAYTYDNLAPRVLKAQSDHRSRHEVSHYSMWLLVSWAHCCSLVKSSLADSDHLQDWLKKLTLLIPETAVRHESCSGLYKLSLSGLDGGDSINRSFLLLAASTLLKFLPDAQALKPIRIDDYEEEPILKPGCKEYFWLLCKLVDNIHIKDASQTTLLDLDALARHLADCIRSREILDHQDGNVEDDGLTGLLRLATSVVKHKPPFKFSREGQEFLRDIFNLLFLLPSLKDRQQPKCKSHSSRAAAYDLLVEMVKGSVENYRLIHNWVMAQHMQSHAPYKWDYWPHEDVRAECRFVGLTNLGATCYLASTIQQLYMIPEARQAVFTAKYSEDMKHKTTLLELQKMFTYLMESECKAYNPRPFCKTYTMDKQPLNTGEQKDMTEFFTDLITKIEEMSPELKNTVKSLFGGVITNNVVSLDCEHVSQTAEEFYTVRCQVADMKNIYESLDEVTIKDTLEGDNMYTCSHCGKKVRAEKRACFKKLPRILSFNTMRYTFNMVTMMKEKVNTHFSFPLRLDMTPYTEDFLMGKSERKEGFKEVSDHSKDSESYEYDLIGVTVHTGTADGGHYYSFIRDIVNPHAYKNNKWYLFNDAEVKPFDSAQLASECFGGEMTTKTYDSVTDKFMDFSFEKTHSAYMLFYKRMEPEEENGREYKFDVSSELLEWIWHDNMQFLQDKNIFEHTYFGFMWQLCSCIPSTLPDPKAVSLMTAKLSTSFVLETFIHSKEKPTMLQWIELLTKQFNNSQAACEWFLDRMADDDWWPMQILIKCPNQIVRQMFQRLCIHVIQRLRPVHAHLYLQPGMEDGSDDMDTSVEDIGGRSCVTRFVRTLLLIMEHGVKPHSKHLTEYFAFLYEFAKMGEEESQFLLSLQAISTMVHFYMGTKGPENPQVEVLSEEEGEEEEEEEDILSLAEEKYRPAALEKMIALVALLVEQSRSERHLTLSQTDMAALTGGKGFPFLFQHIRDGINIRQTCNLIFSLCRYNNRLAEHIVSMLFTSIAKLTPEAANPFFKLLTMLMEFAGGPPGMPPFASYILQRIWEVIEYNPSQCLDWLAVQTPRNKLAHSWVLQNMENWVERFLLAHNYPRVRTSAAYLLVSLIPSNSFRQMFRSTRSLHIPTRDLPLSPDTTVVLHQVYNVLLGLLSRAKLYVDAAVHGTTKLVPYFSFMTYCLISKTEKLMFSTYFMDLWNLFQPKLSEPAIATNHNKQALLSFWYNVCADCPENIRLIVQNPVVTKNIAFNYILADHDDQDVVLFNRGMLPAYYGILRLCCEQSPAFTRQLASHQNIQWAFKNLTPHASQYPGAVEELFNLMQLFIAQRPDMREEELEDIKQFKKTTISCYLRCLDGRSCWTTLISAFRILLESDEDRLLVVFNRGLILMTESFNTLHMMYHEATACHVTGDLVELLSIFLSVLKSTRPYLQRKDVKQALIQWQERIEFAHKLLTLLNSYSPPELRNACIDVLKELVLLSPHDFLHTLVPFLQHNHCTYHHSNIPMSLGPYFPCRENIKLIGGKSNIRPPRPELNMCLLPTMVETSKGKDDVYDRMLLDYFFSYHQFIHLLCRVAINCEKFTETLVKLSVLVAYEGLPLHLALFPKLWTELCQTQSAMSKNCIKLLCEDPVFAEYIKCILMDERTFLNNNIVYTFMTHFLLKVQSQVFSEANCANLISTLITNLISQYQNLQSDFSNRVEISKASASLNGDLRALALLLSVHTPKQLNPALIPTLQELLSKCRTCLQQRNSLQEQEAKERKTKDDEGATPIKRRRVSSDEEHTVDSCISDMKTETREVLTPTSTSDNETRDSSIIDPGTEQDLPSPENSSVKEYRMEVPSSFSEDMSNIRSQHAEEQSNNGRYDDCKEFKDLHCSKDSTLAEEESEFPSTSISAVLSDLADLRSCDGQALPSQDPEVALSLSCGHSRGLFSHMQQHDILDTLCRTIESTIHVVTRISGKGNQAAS
Procedure, shortened: (§1)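 Labelled DUBs from HEK293T lysate were NeutrAvidin-enriched, digested with LysC and trypsin, and run by diaPASEF LC-MS/MS. Before that, each 495 µg sample in Tris/CHAPS/IGEPAL buffer with protease inhibitors was treated in triplicate with fragment at 200 µM or vehicle for 3 h, then with Biotin-Ahx-Ub-VS at 0.5 µM final for 1 h. Values are average log2 ratios of fragment over vehicle by unpaired t-test, based on global-median-normalised Spectronaut label-free quantities from proteins with ≥2 unique peptides.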

USP36 = target: T1, USP36 (UniProt Q9P275)
T1 sequence (whole entry): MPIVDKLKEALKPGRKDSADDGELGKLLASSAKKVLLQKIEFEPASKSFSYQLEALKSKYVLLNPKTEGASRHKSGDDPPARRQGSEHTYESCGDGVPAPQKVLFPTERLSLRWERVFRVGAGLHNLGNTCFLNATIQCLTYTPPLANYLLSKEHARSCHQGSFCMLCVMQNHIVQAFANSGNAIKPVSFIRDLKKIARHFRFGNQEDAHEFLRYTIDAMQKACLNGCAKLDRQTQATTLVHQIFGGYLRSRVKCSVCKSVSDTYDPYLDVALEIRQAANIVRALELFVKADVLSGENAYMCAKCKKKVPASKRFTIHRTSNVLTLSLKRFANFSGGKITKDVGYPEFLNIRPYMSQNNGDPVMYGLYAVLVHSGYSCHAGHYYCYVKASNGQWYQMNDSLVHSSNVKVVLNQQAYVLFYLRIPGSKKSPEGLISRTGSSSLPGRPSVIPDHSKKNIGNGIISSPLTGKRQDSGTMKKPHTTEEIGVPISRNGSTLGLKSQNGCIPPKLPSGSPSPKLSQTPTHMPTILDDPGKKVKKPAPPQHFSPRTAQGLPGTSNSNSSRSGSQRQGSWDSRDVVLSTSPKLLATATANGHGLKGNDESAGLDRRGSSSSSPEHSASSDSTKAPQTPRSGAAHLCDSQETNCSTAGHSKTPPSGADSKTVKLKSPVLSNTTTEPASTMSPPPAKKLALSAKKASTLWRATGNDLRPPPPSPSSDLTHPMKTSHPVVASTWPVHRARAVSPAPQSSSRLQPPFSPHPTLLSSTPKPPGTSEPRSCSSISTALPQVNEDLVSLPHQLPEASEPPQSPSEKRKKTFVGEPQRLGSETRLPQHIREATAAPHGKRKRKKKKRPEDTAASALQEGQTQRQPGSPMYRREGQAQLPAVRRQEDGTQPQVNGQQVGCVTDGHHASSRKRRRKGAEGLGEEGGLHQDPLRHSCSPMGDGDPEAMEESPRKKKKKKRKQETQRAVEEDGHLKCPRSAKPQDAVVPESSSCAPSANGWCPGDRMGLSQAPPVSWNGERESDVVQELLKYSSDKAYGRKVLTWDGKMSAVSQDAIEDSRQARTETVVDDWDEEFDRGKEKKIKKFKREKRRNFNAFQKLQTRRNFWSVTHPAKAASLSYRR
Procedure, shortened: as §1

USP38 = target: T2, USP38 (UniProt Q8NB14)
T2 sequence (whole entry): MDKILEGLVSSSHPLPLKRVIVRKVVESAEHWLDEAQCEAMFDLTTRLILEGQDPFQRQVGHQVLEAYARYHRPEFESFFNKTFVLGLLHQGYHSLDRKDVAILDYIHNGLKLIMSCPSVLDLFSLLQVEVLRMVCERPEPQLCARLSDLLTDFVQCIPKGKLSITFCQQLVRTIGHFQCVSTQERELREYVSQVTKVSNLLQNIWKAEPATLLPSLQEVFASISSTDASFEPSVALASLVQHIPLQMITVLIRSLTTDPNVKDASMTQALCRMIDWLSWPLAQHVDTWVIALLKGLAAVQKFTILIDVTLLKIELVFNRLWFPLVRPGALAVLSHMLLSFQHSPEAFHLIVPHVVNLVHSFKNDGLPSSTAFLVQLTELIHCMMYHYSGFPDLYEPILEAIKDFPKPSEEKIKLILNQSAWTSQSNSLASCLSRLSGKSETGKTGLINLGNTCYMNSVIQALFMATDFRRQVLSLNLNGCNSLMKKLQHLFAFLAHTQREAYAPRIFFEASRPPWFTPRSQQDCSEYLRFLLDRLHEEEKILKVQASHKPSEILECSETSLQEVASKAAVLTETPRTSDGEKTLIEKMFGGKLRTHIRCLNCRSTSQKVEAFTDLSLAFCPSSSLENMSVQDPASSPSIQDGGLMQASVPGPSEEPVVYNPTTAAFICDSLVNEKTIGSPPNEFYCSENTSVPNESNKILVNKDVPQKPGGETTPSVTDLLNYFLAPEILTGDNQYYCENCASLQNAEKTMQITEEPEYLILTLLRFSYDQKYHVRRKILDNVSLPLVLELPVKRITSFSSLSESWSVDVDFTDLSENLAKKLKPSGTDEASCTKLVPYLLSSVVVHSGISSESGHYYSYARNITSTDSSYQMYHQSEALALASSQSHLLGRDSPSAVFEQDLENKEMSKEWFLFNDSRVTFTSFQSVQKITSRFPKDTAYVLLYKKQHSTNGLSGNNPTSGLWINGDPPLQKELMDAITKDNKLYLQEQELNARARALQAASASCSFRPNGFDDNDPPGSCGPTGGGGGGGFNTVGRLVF
Procedure, shortened: as §1

USP39 = target: T3, USP39 (UniProt Q53GS9)
T3 sequence (whole entry): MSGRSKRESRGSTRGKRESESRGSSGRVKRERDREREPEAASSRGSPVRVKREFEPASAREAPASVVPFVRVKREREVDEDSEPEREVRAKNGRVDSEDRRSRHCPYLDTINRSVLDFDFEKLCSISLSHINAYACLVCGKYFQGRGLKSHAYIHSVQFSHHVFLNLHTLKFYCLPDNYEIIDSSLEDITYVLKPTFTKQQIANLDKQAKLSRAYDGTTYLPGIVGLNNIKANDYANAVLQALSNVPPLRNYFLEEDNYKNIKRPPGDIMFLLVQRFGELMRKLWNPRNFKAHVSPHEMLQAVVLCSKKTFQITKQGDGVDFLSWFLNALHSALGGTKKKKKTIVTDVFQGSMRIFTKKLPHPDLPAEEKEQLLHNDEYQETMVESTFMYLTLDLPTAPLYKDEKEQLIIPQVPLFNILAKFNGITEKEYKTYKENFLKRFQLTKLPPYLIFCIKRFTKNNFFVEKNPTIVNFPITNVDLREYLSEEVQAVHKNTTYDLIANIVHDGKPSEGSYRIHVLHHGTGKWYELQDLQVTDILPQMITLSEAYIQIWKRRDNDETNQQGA
Procedure, shortened: as §1

USP4 = target: T4, USP4 (UniProt Q13107)
T4 sequence (whole entry): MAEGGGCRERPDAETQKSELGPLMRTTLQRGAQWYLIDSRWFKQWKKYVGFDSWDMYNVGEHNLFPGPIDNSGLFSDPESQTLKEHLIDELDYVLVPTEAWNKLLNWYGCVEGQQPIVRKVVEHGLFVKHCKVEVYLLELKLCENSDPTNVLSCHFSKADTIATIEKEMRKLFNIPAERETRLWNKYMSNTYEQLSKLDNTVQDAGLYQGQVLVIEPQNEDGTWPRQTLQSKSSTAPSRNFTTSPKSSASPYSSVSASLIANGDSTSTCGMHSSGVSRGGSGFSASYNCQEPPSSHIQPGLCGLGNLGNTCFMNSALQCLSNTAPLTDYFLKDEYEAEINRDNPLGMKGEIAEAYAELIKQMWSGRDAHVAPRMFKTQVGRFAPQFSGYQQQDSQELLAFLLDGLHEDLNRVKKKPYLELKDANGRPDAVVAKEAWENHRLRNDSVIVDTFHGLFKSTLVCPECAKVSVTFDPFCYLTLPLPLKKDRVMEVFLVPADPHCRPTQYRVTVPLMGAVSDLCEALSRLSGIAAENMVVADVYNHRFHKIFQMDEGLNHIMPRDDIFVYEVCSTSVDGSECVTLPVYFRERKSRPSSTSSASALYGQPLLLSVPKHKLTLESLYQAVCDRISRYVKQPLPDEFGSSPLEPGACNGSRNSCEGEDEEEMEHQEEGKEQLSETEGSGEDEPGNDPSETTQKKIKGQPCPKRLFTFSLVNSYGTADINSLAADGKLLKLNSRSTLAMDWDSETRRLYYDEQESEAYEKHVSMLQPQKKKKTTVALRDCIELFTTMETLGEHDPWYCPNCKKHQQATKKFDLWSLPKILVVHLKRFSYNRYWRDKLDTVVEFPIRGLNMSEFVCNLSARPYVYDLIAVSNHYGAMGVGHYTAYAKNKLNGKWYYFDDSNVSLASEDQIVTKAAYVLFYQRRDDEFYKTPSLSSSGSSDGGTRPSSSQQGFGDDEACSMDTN
Procedure, shortened: as §1

Measured: log2 ratio of Biotin-Ahx-Ub-VS probe labelling

O=C(CCl)N1CCC[C@@H]1c1ccon1
inactive: USP34 -0.0339 | USP36 -0.122 | USP38 -0.189 | USP39 0.0959 | USP4 -0.394
